# Data from PubChem BioAssay AID1347076 (National Center for Advancing Translational Sciences (NCATS), 2019).
# Hit rate of the full screen: of about 400,000 compounds, about 13,000 (3.2%) were called active. Where a call stands in place of a potency, no number is given. Another 18% or so got no clear call; they are omitted. This is one part of a sample in which actives are shown more often than they occur. Calls come from the whole dose curve; as a rule, active = well fitted cell-killing curve with a large enough effect; inconclusive = small, poorly fitted or top-dose-only effect, or effect the other way; inactive = flat fitted curve, though single readings scatter.
# Test: qHTS assay for MDR1-selective chemotherapeutics: Primary screen using the drug-selected MDR subline cells KB-V1; note: nearly all actives have a fitted effect of over 60% in size
# Conditions: KB-V1 MDR cells viability, CellTiter-Glo, 72 h; series mostly up to 46.1 µM
# Method in brief: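 Following 72 h at 37 degrees C with compound, KB-V1 cell viability was read by CellTiter-Glo luminescence, medium being phenol-red-free DMEM plus 10% FBS; concentration-response parameters came from normalized, curve-fitted qHTS data.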
# Potency is the fitted concentration of half-maximal effect.
row,Compound,Potency
1,CCCCC[C@@H]1C=C(C(=O)OCC)[C@H](c2ccccc2)N1S(=O)(=O)c1ccc(C)cc1,inactive
2,COc1ccc(C(=O)NC2CC2)cc1OC1CCN(Cc2cnn(C)c2)CC1,inactive
3,COc1ccc(S(=O)(=O)Nc2cccnc2)c(Cl)c1Cl,inactive
4,O=C(CSc1ncc(CO)n1Cc1ccc(F)cc1)NCc1ccco1,inactive
5,CC(=O)c1sc(N2C(=O)c3oc4ccccc4c(=O)c3C2c2ccc(C)cc2)nc1C (configuration not stated),inactive
6,CC(=O)Nc1ccc(-c2ccnc3c2CC(C(=O)NC(C)C)O3)cc1 (configuration not stated),inactive
7,COc1ccc2cc(CNc3ccc(OC)c(OC)c3)c(=O)n(CC(=O)Nc3ccccc3F)c2c1,inactive
8,Cc1nc2c(-c3ccccc3)c(C)nn2c(C)c1CCC(=O)NCCc1ccccc1,inactive
9,COc1ccc(CCNC(=O)COC(=O)/C=C/c2cccs2)cc1OC,inactive
10,O=C1NC[C@H](Cc2ccc(O)cc2)N(C[C@H]2CCCN2C[C@H](Cc2ccccc2)N2C[C@H](Cc3ccccc3)N(CCc3ccccc3)C(=O)C2=O)C1=O,inactive
11,Cc1cccc2cc(CN(Cc3cccs3)C(c3nnnn3C3CCCC3)C(C)C)c(=O)[nH]c12 (configuration not stated),inactive
12,Cc1ccc(CCNC(=O)CN2C(=O)CSc3ccc(S(=O)(=O)N4CCOCC4)cc32)cc1,inactive
13,c1coc(CNc2ncnc3ccccc23)c1,inactive
14,CCCc1c(-c2ccccc2F)ncn1Cc1ccccc1OC,20.6 µM (active)
15,Cc1ccc2nc(/C(C#N)=C/c3ccc(-c4ccc(C(=O)OC(C)C)cc4)o3)[nH]c2c1,inactive
16,CC(C)CC1C(=O)N(Cc2cn(CC3CCCCC3)nn2)CCS(=O)(=O)N1Cc1ccc(-c2ccc(Cl)cc2)cc1 (configuration not stated),inactive
17,N#Cc1ccc(Oc2ccc(C(F)(F)F)cc2NC(=O)c2ccc(F)cc2)cc1,inactive
18,CCn1c(CNC(=O)c2ccc(OC)c(OC)c2)nnc1SCC(=O)Nc1ccccc1,inactive
19,O=C(NCCCN1CCOCC1)C1CCCN(S(=O)(=O)N2CCCCC2)C1 (configuration not stated),inactive
20,CC(=O)c1ccc(NC(=O)c2sc3nc4n(c(=O)c3c2C)CCCCC4)cc1,18.4 µM (active)
21,COc1ccc(S(=O)(=O)N2CCC(C(=O)N3CCOCC3)CC2)cc1OC,inactive
22,O=C(NCCCN1CCOCC1)c1ccc(N2CCCC2)c([N+](=O)[O-])c1,inactive
23,COc1ccc(S(=O)(=O)N2CCN(CC(=O)N3c4ccccc4CC3C)CC2)cc1OC (configuration not stated),inactive

row,Compound,Potency
1,COc1cccc(CNC(=O)CN2C(=O)NC(Cc3ccccc3)(c3ccccc3)C2=O)c1 (configuration not stated),inactive
2,CC1(C(=O)NS(=O)(=O)c2cccs2)CCN1C(=O)Cc1ccc(-c2ccccc2)cc1 (configuration not stated),inactive
3,Cc1nnc(NC(=O)CSc2nccn2-c2cccc(C)c2C)s1,9.2 µM (active)
4,c1ccc(Cc2c(-c3ccco3)nc3c4ccccc4ccn23)cc1,inactive
5,Cc1ccc(NC(=O)N2CCC(C(=O)NCc3ccc(F)cc3)CC2)cc1,18.4 µM (active)
6,COc1ccccc1N=Cc1c(O)c2ccccc2oc1=O,inactive
7,CC(C)(C)C(=O)c1c(N)[nH]c(C(=O)c2ccccc2)c1-c1ccc(F)cc1,inactive
8,CCCS(=O)(=O)c1c(Nc2ccccc2C)sc(C(=O)c2ccccc2)c1N,inactive
9,Cn1c(=O)c2c(nc(CN3CCOCC3)n2Cc2ccccc2)n(C)c1=O,inactive
10,CC(Oc1ccc(Br)cc1)C(=O)NCC(c1ccco1)N1CCCCC1 (configuration not stated),14.6 µM (active)
11,C[C@@H]1CN([C@@H](C)CO)S(=O)(=O)c2ccc(C#Cc3cccc(F)c3)cc2O[C@H]1CN(C)S(=O)(=O)c1cn(C)cn1,inactive
12,CCN(CC(=O)Nc1ccc(OC)cc1)C(=O)c1ccc(Cl)c(S(=O)(=O)N2CCCC2)c1,inactive
13,COC(=O)c1c(C)[nH]c(C(=O)NCCc2ccc(S(N)(=O)=O)cc2)c1C,inactive
14,COc1cc(CNCc2ccc3c(c2)OCO3)c([N+](=O)[O-])cc1OC,inactive
15,Cc1cc(C)n2ncc(C(=O)N3CCCC3)c2n1,inactive
16,CC(=O)Nc1cccc(-c2csc(Nc3cccc(C)n3)n2)c1,20.6 µM (active)
17,CN1OC[C@@H]2CN(C(=O)c3ccc(-c4ccccc4)cc3)[C@H](c3ccc(-c4cccc(F)c4)cc3)C[C@@H]21,inactive
18,CC1(C(=O)NS(=O)(=O)c2cccc(F)c2)CCN1C(=O)Cc1ccc(Cl)cc1Cl (configuration not stated),inactive
19,Cc1[nH]c2ccc(C(=O)N3CCN(C)CC3)cc2c1C,inactive
20,CN(C(=O)COC(=O)CNC(=O)C12CC3CC(CC(C3)C1)C2)c1ccccc1,inactive
21,Cc1ccc(NS(=O)(=O)c2cc3c(cc2Br)NC(=O)CO3)cc1C,inactive
22,CCOC(=O)c1cnn2c(SC)ncnc12,inactive
23,COc1ccc(-c2[nH]nc(-c3ccccc3)c2-c2nc3ccccc3[nH]2)cc1,inactive

row,Compound,Potency
1,CC1CC(C)CN(C(=O)CSc2nnc(CSc3ncccn3)n2C)C1 (configuration not stated),inactive
2,COc1ccc(C(=O)Nc2nc(-c3ccc(OC)cc3)c(-c3ccc([N+](=O)[O-])cc3)s2)cc1,inactive
3,O=C(Nc1ncccc1O)c1ccc(C(=O)c2ccccc2)cc1,23.1 µM (active)
4,CCOC(=O)c1c(NC(=O)Cc2coc3ccc(CC)cc23)sc2c1CCC2,inactive
5,Cc1cc(C)c2cc(CN(Cc3nnnn3Cc3ccc(F)cc3)C3CCCC3)c(=O)[nH]c2c1,inactive
6,O=C1NC(Cc2ccccc2)c2nc3ccc(Br)cc3c(=O)n2-c2cc3ccccc3cc21 (configuration not stated),inactive
7,CSc1ccc(S(=O)(=O)N2CCC(C(=O)NCCc3ccccc3)CC2)cc1,inactive
8,COCCCN1C(=O)C(CC(=O)NCc2cccs2)CC(C(=O)N2CCOCC2)=C1C (configuration not stated),inactive
9,O=C(Nc1cccc2ccccc12)c1[nH]c(-c2ccccc2)c2c1C(=O)N(C1CC1)C2=O,inactive
10,CN(CC(=O)NNC(=O)CNC(=O)c1ccccc1Cl)S(=O)(=O)c1ccc(Cl)cc1,inactive
11,COc1cccc(Cn2c(SCc3ccc(C(=O)N4CCCCC4)cc3)nc3ccncc32)c1,inactive
12,COC(=O)c1ccc(CSc2nc3ccccc3c(=O)n2-c2cccc(OC)c2)o1,inactive
13,O=C(CC[C@H]1O[C@@H](n2ccc(=O)[nH]c2=O)[C@H](O)[C@@H]1O)N[C@H](Cc1ccccc1)C(=O)NCCCN1CCCC1=O,inactive
14,COc1ccccc1OCC(=O)Nc1ccccc1C(=O)NC1CC1,inactive
15,COC(=O)[C@@]12C[C@@H](CC(=O)NCCCCc3ccccc3)C(=O)N(CCc3ccc(OC)c(OC)c3)C1=CCC(C)(C)C2,16.4 µM (active)
16,Cc1ccc(S(=O)(=O)NC2CCCCCC2)cc1,20.6 µM (active)
17,Clc1ccccc1CSc1nnc(-c2ccco2)c(-c2ccco2)n1,20.6 µM (active)
18,Cc1ccccc1S(=O)(=O)NC(=O)C1(C)CCN1C(=O)Cc1ccc(Cl)cc1Cl (configuration not stated),inactive
19,Cc1cccc(-n2ncc(C(=O)N3CCN(c4ccc(Cl)cc4)CC3)c2C2CCN(C(=O)OC(C)(C)C)CC2)c1,inactive
20,CC(=O)c1c(C)[nH]c(C(=O)COC(=O)c2cccs2)c1C,inactive
21,Cc1ccc(C)c(NC(=S)NNC(=O)c2csc(C)c2)c1,18.4 µM (active)
